Assay outcomes as filed in PubChem BioAssay.
The full list was thinned out, with hits kept by preference.
miR122 inh: raises miR-122 sensor activity in Huh7 cells | Huh7 psiCHECK-miR122 Renilla luciferase sensor, 48 h | activation, % at 12.5 µM | actives 0.14% (n = 340,000) | AID 623901;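 active = mean activation of 30% or more, with every replicate also reaching 30%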;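 also: higher luciferase signal means stronger suppression of miR-122 activity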
Large screens that a line does not name were inactive.

CN1C(=O)c2cc(NC(=O)c3cccc(F)c3)ccc2OC[C@H]2O[C@H](CC(=O)NC3CCC3)CC[C@H]21	miR122 inh 70
CCC(=O)N(C)C[C@H]1Oc2ncc(C#CC3(O)CCCC3)cc2C(=O)N([C@@H](C)CO)C[C@H]1C	none
Cc1noc(C)c1NC(=O)N(C)C[C@@H]1Oc2cc(C#CCC(C)C)ccc2S(=O)(=O)N([C@H](C)CO)C[C@H]1C	none
COc1ccc(CN(C)C[C@@H]2Oc3ccc(NC(=O)C4CCCCC4)cc3CC(=O)N([C@@H](C)CO)C[C@H]2C)cc1	none
CCC(=O)Nc1ccc2c(c1)OC[C@@H](C)N(C(=O)c1ccccn1)C[C@H](C)[C@@H](OC)CN(C)C2=O	none
C[C@@H]1CN([C@@H](C)CO)S(=O)(=O)c2ccc(-c3ccc(C(=O)N(C)C)cc3)cc2O[C@H]1CN(C)C	none
CCCN(C)C[C@H]1Oc2cc(C#CC(C)C)ccc2S(=O)(=O)N([C@H](C)CO)C[C@H]1C	none
CCNC(=O)C[C@@H]1CC[C@@H]2[C@@H](COc3ccc(NC(=O)c4ccccc4)cc3C(=O)N2C)O1	miR122 inh 41.7
Cc1ccc(S(=O)(=O)N(C)C[C@@H]2Oc3cc(-c4cccc(F)c4)ccc3S(=O)(=O)N([C@H](C)CO)C[C@H]2C)cc1	none
COc1ccccc1NC(=O)N(C)C[C@@H]1Oc2ncc(C#CCC(C)C)cc2C(=O)N([C@H](C)CO)C[C@H]1C	none
Cc1noc(C)c1S(=O)(=O)N(C)C[C@@H]1Oc2c(NC(=O)C3CCOCC3)cccc2C(=O)N([C@@H](C)CO)C[C@@H]1C	none
C[C@H]1CN([C@@H](C)CO)S(=O)(=O)c2ccc(C#CC3CC3)cc2O[C@H]1CN(C)Cc1ccccn1	none
CN(C(=O)C12CC3CC(CC(C3)C1)C2)C1CCS(=O)(=O)C1 (stereo not drawn)	miR122 inh 36
O=C(NCCCN1CCN(Cc2ccccc2)CC1)c1nnc(Cc2c(F)cccc2Cl)o1	none
CC(=O)N(C)C[C@H]1Oc2cc(C#C[C@@H](C)O)ccc2S(=O)(=O)N([C@H](C)CO)C[C@H]1C	none
Cc1ccc(-c2cnc3c(c2)C(=O)N([C@@H](C)CO)C[C@@H](C)[C@H](CN(C)C(=O)c2ccncc2)O3)cc1	none
C[C@H](O)C#Cc1cnc2c(c1)C(=O)N([C@@H](C)CO)C[C@H](C)[C@H](CN(C)Cc1cncnc1)O2	none
COc1ccccc1C#Cc1ccc2c(c1)O[C@H](CN(C)Cc1ccncc1)[C@@H](C)CN([C@H](C)CO)S2(=O)=O	none
C/C=C/c1ccc2c(c1)O[C@H](CN(C)C(=O)c1cccnc1)[C@H](C)CN([C@@H](C)CO)S2(=O)=O	none
Cc1sc(NC(=O)c2ccccc2)c(C(c2ccc(Cl)cc2)N2CCN(CCO)CC2)c1C (stereo not drawn)	none
CN1c2ccc(-c3ccccc3F)cc2[C@H]2[C@H](CCN2S(=O)(=O)c2ccccc2F)[C@H]1CO	none
C[C@H]1CN([C@@H](C)CO)S(=O)(=O)c2ccc(-c3ccc(C(=O)N(C)C)cc3)cc2O[C@H]1CN(C)C(=O)C1CCC1	miR122 inh 43
C[C@@H]1CN([C@@H](C)CO)C(=O)c2cc(NC(=O)Nc3cccc4ccccc34)ccc2O[C@@H](C)CCCCO[C@@H]1CN(C)CC1CCCCC1	miR122 inh 34
CN(C)CCNc1ncnc2c1sc1nc(-c3ccccc3)c3c(c12)CCCC3	miR122 inh 34.6
COc1ccc(S(=O)(=O)Nc2cc3c4c(oc3c3ccccc23)CCCC4=O)cc1	none
C[C@H](CO)N1C[C@H](C)[C@@H](CN(C)CC2CCCCC2)Oc2c(NC(=O)C3CC3)cccc2C1=O	none
CO[C@@H]1CN(C)C(=O)c2ccc(NC(=O)Nc3ccc(Cl)cc3)cc2OC[C@H](C)N(C)C[C@H]1C	none
C[C@@H]1CN([C@@H](C)CO)S(=O)(=O)c2ccc(-c3ccc(C#N)cc3)cc2O[C@@H]1CN(C)C(=O)C1CC1	none
CO[C@@H]1CN(C)C(=O)c2cc(NC(=O)NC(C)C)ccc2OC[C@@H](C)N(C(=O)NC(C)C)C[C@@H]1C	none
C[C@H]1CN([C@@H](C)CO)C(=O)c2cc(C#CCC3CCCC3)cnc2O[C@@H]1CN(C)CC1CCOCC1	none
CCC(=O)N(C)C[C@H]1Oc2cc(C#Cc3ccccc3)ccc2S(=O)(=O)N([C@@H](C)CO)C[C@H]1C	miR122 inh 48.4
COCC(=O)N(C)C[C@H]1Oc2ncc(C#Cc3ccncc3)cc2C(=O)N([C@H](C)CO)C[C@@H]1C	none
C[C@@H]1CN([C@@H](C)CO)C(=O)c2cc(Br)cnc2O[C@@H]1CN(C)CC1CCOCC1	none
C[C@@H]1CN([C@@H](C)CO)S(=O)(=O)c2ccc(Br)cc2O[C@H]1CN(C)C(=O)c1ccc2c(c1)OCO2	none
C[C@@H]1CN([C@@H](C)CO)C(=O)c2cc(-c3ccccc3F)cnc2O[C@@H]1CN(C)C(=O)C1CCCCC1	none
C[C@@H]1CN([C@@H](C)CO)S(=O)(=O)c2ccc(C#Cc3ccccn3)cc2O[C@@H]1CN(C)Cc1ccc(F)cc1	none
C[C@@H]1CN([C@H](C)CO)S(=O)(=O)c2ccc(C#CC3CC3)cc2O[C@@H]1CN(C)C(=O)c1cccc(F)c1	miR122 inh 43.8
C[C@H]1CN([C@@H](C)CO)C(=O)c2cc(-c3cccnc3)cnc2O[C@@H]1CN(C)C(=O)Nc1ccc(F)cc1	none
COCC(=O)N(C)C[C@H]1Oc2cc(-c3ccccc3)ccc2S(=O)(=O)N([C@@H](C)CO)C[C@@H]1C	none
C[C@@H]1CN([C@H](C)CO)S(=O)(=O)c2ccc(-c3ccncc3)cc2O[C@H]1CN(C)Cc1ccccc1	none
CCCC#Cc1cnc2c(c1)C(=O)N([C@@H](C)CO)C[C@@H](C)[C@H](CN(C)C(=O)C1CC1)O2	none
COc1ccccc1S(=O)(=O)N(C)C[C@@H]1Oc2ncc(-c3ccc(C)cc3)cc2C(=O)N([C@@H](C)CO)C[C@H]1C	none
COc1cccc(-c2ccc3c(c2)O[C@@H](CN(C)CC2CC2)[C@@H](C)CN([C@@H](C)CO)S3(=O)=O)c1	none
Oc1ccccc1/C=N/Nc1nc2ccccc2o1	miR122 inh 48.1
CC(=O)Nc1ccc(C(=O)Nc2ccc(S(=O)(=O)NCC3CCCO3)cc2)cc1 (stereo not drawn)	none
C[C@H](CO)N1C[C@H](C)[C@@H](CN(C)C(=O)C2CCC2)Oc2cc(C#CC(C)(C)O)ccc2S1(=O)=O	none
CC(C)CC#Cc1cnc2c(c1)C(=O)N([C@@H](C)CO)C[C@@H](C)[C@@H](CN(C)CC1CCOCC1)O2	none
C[C@@H]1CN([C@H](C)CO)S(=O)(=O)c2ccc(Br)cc2O[C@@H]1CN(C)S(C)(=O)=O	none
COCC(=O)N(C)C[C@H]1Oc2cc(-c3cccc(F)c3)ccc2S(=O)(=O)N([C@H](C)CO)C[C@H]1C	none
CCCCCCCCCn1c2c(c(=N)c3c1CCC3)CCC2	miR122 inh 47.1
C[C@@H]1CN([C@H](C)CO)S(=O)(=O)c2ccc(-c3ccccc3)cc2O[C@H]1CN(C)Cc1cccnc1	none
CN1C(=O)c2cc(NC(=O)c3ccc(C(F)(F)F)cc3)ccc2OC[C@@H]2O[C@H](CC(=O)NCc3ccc4c(c3)OCO4)CC[C@@H]21	miR122 inh 33.3
CC1(C)CC(=O)c2cnc(NC(=O)c3ccco3)nc2C1	miR122 inh 38
C[C@H]1CN([C@@H](C)CO)C(=O)c2cc(/C=C/c3ccccc3)cnc2O[C@H]1CN(C)C(=O)C1CCC1	none
C[C@@H]1CN([C@@H](C)CO)C(=O)c2cc(-c3ccccc3F)cnc2O[C@H]1CN(C)C(=O)NC1CCCCC1	none
C[C@H](O)C#Cc1ccc2c(c1)O[C@H](CN(C)Cc1cccnc1)[C@@H](C)CN([C@@H](C)CO)S2(=O)=O	none
C[C@H](CO)N1C[C@H](C)[C@H](CN(C)CC2CCOCC2)Oc2ncc(-c3cncnc3)cc2C1=O	none
